This passage reports outcome results from PubChem BioAssay (NCATS).

The structures appear in SMILES notation. Inconclusive results are not listed. Active and inactive are the calls of the source. Unless noted, calls come from the whole dose curve; as a rule, active = well fitted curve in the direction sought with a large enough effect; inconclusive = small, poorly fitted or top-dose-only effect, or another doubt; inactive = no such curve, though single readings can be large; an effect the other way counts as inactive or inconclusive.

Sequence of DNA dC->dU-editing enzyme APOBEC-3G (Homo sapiens) (Q9HC16 whole entry, looked up): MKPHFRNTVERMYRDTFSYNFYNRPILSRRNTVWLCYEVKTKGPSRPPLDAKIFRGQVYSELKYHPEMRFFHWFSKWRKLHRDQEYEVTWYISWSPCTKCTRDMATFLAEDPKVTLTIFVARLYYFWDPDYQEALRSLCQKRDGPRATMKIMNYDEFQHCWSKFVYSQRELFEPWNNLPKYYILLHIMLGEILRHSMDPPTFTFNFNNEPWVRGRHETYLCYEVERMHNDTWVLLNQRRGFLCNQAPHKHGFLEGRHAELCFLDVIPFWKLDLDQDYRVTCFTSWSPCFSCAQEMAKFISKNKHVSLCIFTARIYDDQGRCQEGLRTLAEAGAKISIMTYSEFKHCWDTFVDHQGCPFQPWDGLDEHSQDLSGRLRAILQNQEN
Sequence of Peptidyl-prolyl cis-trans isomerase NIMA-interacting 1 (Homo sapiens) (Q13526 whole entry, looked up): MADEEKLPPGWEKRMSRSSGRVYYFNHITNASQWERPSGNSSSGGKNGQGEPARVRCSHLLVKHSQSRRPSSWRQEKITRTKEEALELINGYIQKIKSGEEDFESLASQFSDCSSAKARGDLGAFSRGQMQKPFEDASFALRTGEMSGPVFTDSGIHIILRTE
Sequence of Phosphoglycerate kinase, glycosomal (Trypanosoma brucei brucei) (P07378 whole entry, looked up): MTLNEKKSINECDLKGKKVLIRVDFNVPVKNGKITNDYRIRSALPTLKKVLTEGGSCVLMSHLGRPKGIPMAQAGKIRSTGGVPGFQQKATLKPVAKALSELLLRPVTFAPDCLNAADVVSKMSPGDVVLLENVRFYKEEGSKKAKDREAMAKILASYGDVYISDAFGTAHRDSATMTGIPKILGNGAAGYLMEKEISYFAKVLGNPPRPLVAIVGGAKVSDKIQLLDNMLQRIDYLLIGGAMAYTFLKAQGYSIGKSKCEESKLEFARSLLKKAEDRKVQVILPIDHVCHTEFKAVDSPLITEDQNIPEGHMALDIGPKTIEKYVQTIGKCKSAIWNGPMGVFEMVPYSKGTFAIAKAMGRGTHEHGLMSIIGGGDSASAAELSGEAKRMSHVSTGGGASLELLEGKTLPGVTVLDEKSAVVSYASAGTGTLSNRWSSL
Sequence of Ubiquitin carboxyl-terminal hydrolase 1 (Homo sapiens) (O94782 whole entry, looked up): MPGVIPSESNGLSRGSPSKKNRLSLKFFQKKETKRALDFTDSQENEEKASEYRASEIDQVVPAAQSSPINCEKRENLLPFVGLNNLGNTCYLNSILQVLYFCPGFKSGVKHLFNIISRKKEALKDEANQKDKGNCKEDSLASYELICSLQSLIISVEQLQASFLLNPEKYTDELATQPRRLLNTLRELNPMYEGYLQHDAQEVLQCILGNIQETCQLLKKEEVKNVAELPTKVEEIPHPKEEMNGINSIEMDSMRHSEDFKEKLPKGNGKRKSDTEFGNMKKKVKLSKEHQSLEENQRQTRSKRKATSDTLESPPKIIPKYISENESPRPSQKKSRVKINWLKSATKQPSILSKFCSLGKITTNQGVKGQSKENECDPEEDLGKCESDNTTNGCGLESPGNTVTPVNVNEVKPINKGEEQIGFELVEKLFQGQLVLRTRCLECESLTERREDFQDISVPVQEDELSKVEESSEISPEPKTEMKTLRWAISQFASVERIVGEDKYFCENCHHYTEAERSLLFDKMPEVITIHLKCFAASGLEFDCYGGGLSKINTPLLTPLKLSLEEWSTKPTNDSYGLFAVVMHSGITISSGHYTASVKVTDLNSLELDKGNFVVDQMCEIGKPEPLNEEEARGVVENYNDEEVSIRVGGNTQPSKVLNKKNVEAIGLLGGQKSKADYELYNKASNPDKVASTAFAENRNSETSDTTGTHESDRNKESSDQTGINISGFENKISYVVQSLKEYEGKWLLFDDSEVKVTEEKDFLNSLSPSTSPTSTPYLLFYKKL
Sequence of phosphoglycerate mutase (Leishmania major) (Q4Q090 1-553): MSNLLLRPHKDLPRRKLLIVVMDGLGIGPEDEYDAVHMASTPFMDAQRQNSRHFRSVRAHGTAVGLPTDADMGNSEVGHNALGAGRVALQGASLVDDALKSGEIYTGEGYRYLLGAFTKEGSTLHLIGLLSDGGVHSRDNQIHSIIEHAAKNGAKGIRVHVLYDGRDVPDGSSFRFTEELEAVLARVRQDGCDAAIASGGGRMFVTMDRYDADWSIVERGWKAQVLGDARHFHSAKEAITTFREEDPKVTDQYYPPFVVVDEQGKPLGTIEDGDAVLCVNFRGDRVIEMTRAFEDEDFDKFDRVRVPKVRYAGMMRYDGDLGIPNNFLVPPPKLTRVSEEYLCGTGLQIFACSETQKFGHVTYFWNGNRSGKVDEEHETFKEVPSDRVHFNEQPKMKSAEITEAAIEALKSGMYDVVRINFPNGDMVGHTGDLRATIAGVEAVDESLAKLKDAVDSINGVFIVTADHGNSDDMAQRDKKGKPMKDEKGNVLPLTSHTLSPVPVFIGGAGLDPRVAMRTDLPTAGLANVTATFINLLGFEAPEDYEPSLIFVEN

One test addresses Peptidyl-prolyl cis-trans isomerase NIMA-interacting 1 (Homo sapiens) (UniProt Q13526). As to the kind of experiment: qHTS Validation Assay to Find Inhibitors of Pin1 (AID 504536; active = well fitted inhibition curve with a large enough effect in the polarisation, with a control signal flat, not every such curve was filed as active; the % refers to the polarisation). The settings on record: Pin1 fluorescence polarization peptide binding assay; series mostly up to 57.5 µM. An outline of the steps: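 Fluorescence polarization competition: compounds (titration) displace HiFluor-488-labeled Pin1-1b peptide from Pin1 (0.3 uM final) in pH 7.5 HEPES buffer with DTT, 10 min at room temperature; %Activity normalized to no-enzyme wells, curves fitted.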
On to `COc1ccc2cc([S+]([O-])Cc3ncc(C)c(OC)c3C)nc2c1`, for which the result was inactive.
For `CN[C@H](CC(C)C)C(=O)N[C@H]1C(=O)N[C@@H](CC(N)=O)C(=O)N[C@@H]2C(=O)N[C@H]3C(=O)N[C@H](C(=O)N[C@H](C(=O)O)c4cc(O)cc(O)c4-c4cc3ccc4O)[C@H](O)c3ccc(c(Cl)c3)Oc3cc2cc(c3O[C@@H]2O[C@H](CO)[C@@H](O)[C@H](O)[C@@H]2O[C@H]2C[C@](C)(N)[C@H](O)[C@H](C)O2)Oc2ccc(cc2Cl)[C@H]1O`, the compound was called inactive.
Take `O=c1[nH]c(=O)n([C@H]2C[C@@H](O)[C@@H](CO)O2)cc1C=CBr`: the call was inactive.

A further test concerns the target Phosphoglycerate kinase, glycosomal (Trypanosoma brucei brucei) (UniProt P07378). As to the kind of experiment: qHTS Validation Assay to Find Inhibitors of Phosphoglycerate Kinase (AID 504547). The settings on record: enzymatic PGK inhibition, coupled luminescence read-out; series mostly up to 57.5 µM. Put shortly: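 PGK activity was coupled to GAPDH (100nM final), which generates the unstable substrate 1,3-bisphosphoglycerate in-well. Reactions ran 60 minutes at room temperature in 100mM TEA pH 7.6, 5mM MgCl2, 0.01% Tween-20, then Kinase-Glo Plus luminescence was read.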
`COc1ccc2cc([S+]([O-])Cc3ncc(C)c(OC)c3C)nc2c1`: the result was inactive.
Still for that read-out and setting: the value for `CN[C@H](CC(C)C)C(=O)N[C@H]1C(=O)N[C@@H](CC(N)=O)C(=O)N[C@@H]2C(=O)N[C@H]3C(=O)N[C@H](C(=O)N[C@H](C(=O)O)c4cc(O)cc(O)c4-c4cc3ccc4O)[C@H](O)c3ccc(c(Cl)c3)Oc3cc2cc(c3O[C@@H]2O[C@H](CO)[C@@H](O)[C@H](O)[C@@H]2O[C@H]2C[C@](C)(N)[C@H](O)[C@H](C)O2)Oc2ccc(cc2Cl)[C@H]1O` was “inactive”.
Still for that read-out and setting: under `O=c1[nH]c(=O)n([C@H]2C[C@@H](O)[C@@H](CO)O2)cc1C=CBr` stands “inactive”.

For another test, the target named is phosphoglycerate mutase (Leishmania major) (UniProt Q4Q090). As to the kind of experiment: qHTS Validation Assay to Find Inhibitors of Phosphoglycerate Mutase (AID 504548).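 Note: end-point luminescence from Kinase-GloPlus after the PGAM reaction.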 The following applies: biochemical enzyme activity; series mostly up to 57.5 µM. An outline of the steps:
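Inhibition of L. major PGAM was assessed by Kinase-GloPlus luminescence following a 45-minute room-temperature reaction with enzyme at 1.25nM final.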
Take `COc1ccc2cc([S+]([O-])Cc3ncc(C)c(OC)c3C)nc2c1`: the compound was classed as inactive.
On the same count and under the same terms, the value for `CN[C@H](CC(C)C)C(=O)N[C@H]1C(=O)N[C@@H](CC(N)=O)C(=O)N[C@@H]2C(=O)N[C@H]3C(=O)N[C@H](C(=O)N[C@H](C(=O)O)c4cc(O)cc(O)c4-c4cc3ccc4O)[C@H](O)c3ccc(c(Cl)c3)Oc3cc2cc(c3O[C@@H]2O[C@H](CO)[C@@H](O)[C@H](O)[C@@H]2O[C@H]2C[C@](C)(N)[C@H](O)[C@H](C)O2)Oc2ccc(cc2Cl)[C@H]1O` was “inactive”.
`O=c1[nH]c(=O)n([C@H]2C[C@@H](O)[C@@H](CO)O2)cc1C=CBr`: the call was inactive.

Another test addresses Ubiquitin carboxyl-terminal hydrolase 1 (Homo sapiens) (UniProt O94782). Put plainly: Inhibitors of USP1/UAF1: Pilot qHTS (AID 504865).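 Note: rhodamine fluorescence freed from ubiquitin-rhodamine substrate followed over time; top concentration of the series differs between compounds; nearly all actives have a fitted effect of over 35% in size.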 The settings on record: purified USP1/UAF1, Ub-rhodamine cleavage fluorescence; series mostly up to 114 µM. An outline of the steps: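 Enzyme-free wells gave the negative control, while test wells held 1nM USP1/UAF1 preincubated with compound for 15 min at room temperature. Ub-Rho at 150nM final started the reaction, and fluorescence at 480/540 nm was recorded kinetically.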
`C[C@@]12C(=O)OC(=O)[C@@]1(C)C1CCC2O1`: the outcome was inactive.
On the same count and under the same terms, under `Cc1cc(O)c2c(c1)C(=O)c1cccc(O)c1C2=O` stands “inactive”; under `Cc1ccc(O)c(C(CCN(C(C)C)C(C)C)c2ccccc2)c1` (stereo unspecified), “inactive”; under `CCN1CCN(C(=O)N[C@H](C(=O)N[C@@H]2C(=O)N3C(C(=O)O)=C(CSc4nnnn4C)CS[C@@H]23)c2ccc(O)cc2)C(=O)C1=O`, “inactive”.
The same measure, in the same setting: the value for `CN(N=O)C(=O)N[C@H]1C(O)OC(CO)[C@@H](O)[C@H]1O` (stereo partly specified) was “inactive”; that for `O=C(O)C=Cc1ccc(Cn2ccnc2)cc1` was “inactive”.
With `CCOC(=O)C1=C(C)NC(=S)NC1c1cccc(O)c1` (stereo unspecified), the compound was called inactive.
As for `CN(C)CC[C@H](c1ccc(Cl)cc1)c1ccccn1`, the compound was classed as inactive.
Same read-out and setting: under `Nc1nc2c(c(=O)[nH]1)N(C=O)[C@H](CNc1ccc(C(=O)N[C@@H](CCC(=O)O)C(=O)O)cc1)CN2` stands “inactive”.
On the same count and under the same terms, the value for `COc1ccc2c(c1OC)C(=O)OC2[C@H]1c2c(cc3c(c2OC)OCO3)CCN1C` (stereo partly specified) was “inactive”.
On the same count and under the same terms, under `OCC(O)C(O)C(O)CO` (stereo unspecified) stands “inactive”.
For `O=c1[nH]c(=O)n([C@H]2C[C@@H](O)[C@@H](CO)O2)cc1C=CBr`, the compound was classed as inactive.
For the compound `COc1ccc([C@@H]2CNC(=O)C2)cc1OC1CCCC1`, the call was inactive.
On the same count and under the same terms, the value for `COc1ccc(C(C)=O)c(O)c1` was “inactive”; that for `c1coc(CNc2ncnc3nc[nH]c23)c1` was “inactive”.

Tested on in another test: not listed separately
As to the kind of experiment: qHTS for Inhibitors of ATXN expression: Validation of Cytotoxic Assay (AID 588349). The following applies: cytotoxicity counter-screen for ATXN expression inhibitors, cell viability; series mostly up to 57.1 µM. An outline of the steps: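 HEK293, compound dose series, 72 hr / 37 degrees C; viability via CellTiter Glo (intracellular ATP).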
Take `COc1ccc2cc([S+]([O-])Cc3ncc(C)c(OC)c3C)nc2c1`: the call was inactive.
Still for that read-out and setting: under `CN[C@H](CC(C)C)C(=O)N[C@H]1C(=O)N[C@@H](CC(N)=O)C(=O)N[C@@H]2C(=O)N[C@H]3C(=O)N[C@H](C(=O)N[C@H](C(=O)O)c4cc(O)cc(O)c4-c4cc3ccc4O)[C@H](O)c3ccc(c(Cl)c3)Oc3cc2cc(c3O[C@@H]2O[C@H](CO)[C@@H](O)[C@H](O)[C@@H]2O[C@H]2C[C@](C)(N)[C@H](O)[C@H](C)O2)Oc2ccc(cc2Cl)[C@H]1O` stands “inactive”; under `O=c1[nH]c(=O)n([C@H]2C[C@@H](O)[C@@H](CO)O2)cc1C=CBr`, “inactive”.

Tested on in another test: not listed separately
As to the kind of experiment: qHTS for Inhibitors of ATXN expression: Validation (AID 588378). Note: nearly all actives have a fitted effect of over 75% in size. The following applies: cell-based ATXN2 expression reporter assay, luminescence; series mostly up to 57.1 µM. An outline of the steps:
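After a 2 h attachment and 24 h compound incubation, HEK293-ATXN2-FFLuc wells are read for fluorescence at 405 nm excitation/525 nm emission as a viability measure, then for Bright-Glo luminescence reflecting ATXN2 expression.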
Consider `COc1ccc2cc([S+]([O-])Cc3ncc(C)c(OC)c3C)nc2c1`, for which the call was inactive.
As for `CN[C@H](CC(C)C)C(=O)N[C@H]1C(=O)N[C@@H](CC(N)=O)C(=O)N[C@@H]2C(=O)N[C@H]3C(=O)N[C@H](C(=O)N[C@H](C(=O)O)c4cc(O)cc(O)c4-c4cc3ccc4O)[C@H](O)c3ccc(c(Cl)c3)Oc3cc2cc(c3O[C@@H]2O[C@H](CO)[C@@H](O)[C@H](O)[C@@H]2O[C@H]2C[C@](C)(N)[C@H](O)[C@H](C)O2)Oc2ccc(cc2Cl)[C@H]1O`, the call was inactive.
Take `O=c1[nH]c(=O)n([C@H]2C[C@@H](O)[C@@H](CO)O2)cc1C=CBr`: the result was inactive.

The target in another test is DNA dC->dU-editing enzyme APOBEC-3G (Homo sapiens) (UniProt Q9HC16). As to the kind of experiment: qHTS for inhibitors of Vif-A3G interactions: Validation (AID 588379). The following applies: Vif-A3G protein interaction assay; series mostly up to 46.1 µM. Put shortly:
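HeLa cells stably expressing Vif and A3G-eYFP, 700 cells/well, incubated overnight at 37 deg C, then exposed to compound overnight at 37 deg C. Inhibition of Vif-mediated degradation read as increased yellow fluorescence (Ex 488/Em 500-530) by laser-scanning cytometry.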
In the case of `Cc1cc(O)c2c(c1)C(=O)c1cccc(O)c1C2=O`, the result was inactive.
Same read-out and setting: the value for `CC(Oc1ccc(O)cc1)(P(=O)(O)O)P(=O)(O)O` was “inactive”.
Same read-out and setting: under `CN(N=O)C(=O)N[C@H]1C(O)OC(CO)[C@@H](O)[C@H]1O` (stereo partly specified) stands “inactive”.
The same measure, in the same setting: under `COc1cc2ncnc(Nc3cccc(Br)c3)c2cc1OC` stands “inactive”.
`O=C(O)C=Cc1ccc(Cn2ccnc2)cc1`: the compound was called inactive.
Still for that read-out and setting: the value for `CCOC(=O)C1=C(C)NC(=S)NC1c1cccc(O)c1` (stereo unspecified) was “inactive”; that for `CC(C)[C@H](CO)Nc1nc(Nc2cccc(Cl)c2)c2ncn(C(C)C)c2n1` was “inactive”.
Same read-out and setting: the value for `COc1ccc([C@@H]2CNC(=O)C2)cc1OC1CCCC1` was “inactive”; that for `O=c1c(O)c(-c2ccc(O)c(O)c2)oc2cc(O)ccc12` was “inactive”.
With `COc1cc2c(cc1O)CCC1C2CC[C@@]2(C)C1CC[C@@H]2O` (stereo partly specified), the outcome was inactive.
Turning to `c1coc(CNc2ncnc3nc[nH]c23)c1`, the compound was classed as inactive.
